Reference: PubChem BioAssay (NCI)
About 79,000 compounds went through this panel and 15% of them were active in at least one assay; those are over-represented in the sample as a whole. Cut-off read from the data, not from the text of the source: active = growth inhibition above about 70%; inactive = the rest.

What was measured:
[1] = NCI Yeast Anticancer Drug Screen. Data for the rad50 strain (AID 155);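 note: 0% = growth of vehicle-only cultures of the same strain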; conditions: S. cerevisiae rad50 strain growth inhibition; at 50.0 µM; active compounds read high
Method in brief: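 Cells are treated with compound, grown, and their growth is then scored against vehicle-only cultures of the same repair-deficient yeast strain.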

[2] = NCI Yeast Anticancer Drug Screen. Data for the mec2-1 strain (AID 157); conditions: S. cerevisiae mec2-1 strain, at 50.0 µM, active compounds read high
Method in brief: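 Each compound was tested on mec2-1 yeast, a strain altered in DNA damage repair or cell cycle control. Growth inhibition is reported relative to vehicle.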

[3] = NCI Yeast Anticancer Drug Screen. Data for the sgs1 mgt1 strain (AID 161);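 note: 0% = growth of cultures given vehicle only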; conditions: S. cerevisiae sgs1 mgt1 strain, at 50.0 µM, active compounds read high
Method in brief: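 Genetically altered yeast, compound exposure, growth inhibition relative to vehicle.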

[4] = NCI Yeast Anticancer Drug Screen. Data for the cln2 rad14 strain (AID 165);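 note: 0% = growth equal to vehicle treated cultures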; conditions: S. cerevisiae cln2 rad14 strain, at 50.0 µM, active compounds read high
Method in brief: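 Test compounds were added to cln2 rad14 yeast cultures; inhibition of growth was then determined by comparison with vehicle treatment.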

[5] = NCI Yeast Anticancer Drug Screen. Data for the bub3 strain (AID 167); conditions: S. cerevisiae bub3 mutant strain, at 50.0 µM, active compounds read high
Method in brief: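 Part of a panel of yeast mutants defective in DNA damage repair or cell cycle regulation. Each strain is grown with compound, and inhibition is calculated relative to solvent-treated cultures.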

[6] = NCI Yeast Anticancer Drug Screen. Data for the mlh1 rad18 strain (AID 175); conditions: S. cerevisiae mlh1 rad18 strain growth inhibition; at 50.0 µM; active compounds read high
Method in brief: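 Inhibition values reflect reduced growth of mutant yeast versus vehicle-treated controls following compound exposure; the mutations affect DNA damage repair.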

Measured: growth inhibition

CC1(C)C(CC(=O)O)CC1C(=O)O (centres undefined)
inactive: [1] 10.4% | [2] -0.7% | [3] -27.4% | [4] 11.2% | [5] -34.6% | [6] -1.4%

COc1cc(C(=O)O)cc(OC)n1
inactive: [1] 10.8% | [2] 4.15% | [3] -6.6% | [4] -36.4% | [5] -16.9% | [6] 8.25%

COc1cc2c(cc1OC)NC(C)=CC(C)=N2
inactive: [1] -14.3% | [2] 5.1% | [3] 0.3% | [4] 25.2% | [5] 25.7% | [6] 15.9%

CC(=O)OC1CC23CCC(=O)C2(CC3)C1 (centres undefined)
inactive: [1] 19.9% | [2] -5.8% | [3] 1.85% | [4] -30.1% | [5] 8.3% | [6] -11%

OCc1ccccc1CO
inactive: [1] -19.6% | [2] -15% | [3] -9.25% | [4] 13.3% | [5] -3.75% | [6] 3.15%

CC1CCCC(C(O)CC2CC(=O)NC(=O)C2)C1O (centres undefined)
inactive: [1] 17.4% | [2] -3.65% | [3] 3.5% | [4] -29.8% | [5] 1.7% | [6] 4.45%

COC(=O)C(C)c1cccc2ccc3ccccc3c12 (centres undefined)
inactive: [1] 16.3% | [2] -11.7% | [3] 16.2% | [4] 9.55% | [5] 15.2% | [6] 23.4%

CCOC(=O)NC(=O)c1cn(CCN2CCN(C(=O)NCCCCCCNC(=O)N3CCN(CCn4cc(C(=O)NC(=O)OCC)c(=O)[nH]c4=O)CC3)CC2)c(=O)[nH]c1=O
inactive: [1] -12.3% | [2] 14.7% | [3] -8.95% | [4] -18.6% | [5] -0.75% | [6] -11.6%

COc1cc2c3c(c1)[nH]c(=S)n3C(=O)CS2
inactive: [1] -18.9% | [2] -30.1% | [3] -57.4% | [4] -16.7% | [5] -18.7% | [6] -40.9%

C/C(=C\C(=O)c1ccccc1)c1ccccc1
inactive: [1] 17.3% | [2] -5.8% | [3] -20.9% | [4] -16.6% | [5] 12.2% | [6] 57%

Clc1ccc(-n2ncc3c2-c2ccccc2CCC3)cc1
inactive: [1] 31.4% | [2] -6.5% | [3] 3.5% | [4] 4.85% | [5] 48.2% | [6] 34.3%

CSc1ccc(NC(=O)NNP(=S)(Oc2ccc(C(C)(C)C)cc2)Oc2ccc(C(C)(C)C)cc2)cc1
inactive: [1] -10.7% | [2] -18.1% | [3] 0.5% | [4] 13.8% | [5] -5.75% | [6] -6.2%

CCOC(=O)C(=O)c1c(C)[nH]c(C)c1C(=O)OCC
inactive: [1] -2.15% | [2] -4.8% | [3] 17.1% | [4] -23.1% | [5] 7.3% | [6] -9.1%

O=C(O)CCC(=O)CCC(=O)c1ccc(O)c2ncccc12
inactive: [1] -6.55% | [2] 6.2% | [3] 16.8% | [4] 26.5% | [5] 16.2% | [6] 21.5%

Cc1cc2nc(/C(C#N)=C/c3cc(Cl)cc(Cl)c3O)[nH]c2cc1C
inactive: [1] 16.2% | [2] 22.4% | [3] 33% | [4] 28.1% | [5] 19.4% | [6] -3.35%

CC(C)=CC1C(COC(=O)c2ccccc2Cl)C1(C)C (centres undefined)
inactive: [1] 1% | [2] -8.3% | [3] -2.9% | [4] -27.9% | [5] -12.4% | [6] 18.8%

CC(=O)N/C(=C\c1ccccc1)C(N)=O
inactive: [1] 9.9% | [2] 12.9% | [3] 1.2% | [4] 0.6% | [5] 36% | [6] 1.55%

COc1ccc2c(c1OC)C1NCCc3cc4c(cc3C1(OC)C2=O)OCO4 (centres undefined)
inactive: [1] 21.9% | [2] 2.35% | [3] 0.85% | [4] 0.5% | [5] 2% | [6] 8.55%

CCCCCCCCCCCCCCCCCC[N+](CCCC)(CCCC)CCCCCCCCCCCCCCCCCC (tested in a mixture with another compound)
inactive: [1] 3.45% | [2] 7.25% | [3] 1.7% | [4] -10% | [5] 1.5% | [6] 4.3%

CCCCCCCCCCCCS(=O)(=O)CC(=O)O
inactive: [1] -8.65% | [2] 7.9% | [3] 8.15% | [4] -84.2% | [5] 29.4% | [6] 9.05%

CC1CC(C)(C)NC(c2ccccc2)O1 (centres undefined)
inactive: [1] 1.75% | [2] -5% | [3] 1.3% | [4] 10.1% | [5] -14.4% | [6] 29.4%

O=Cc1c2c(cc3c1CC1(C3)Cc3cc4c(c(C=O)c3C1)CCCC4)CCCC2
inactive: [1] 5.25% | [2] 11.6% | [3] 4.4% | [4] 25.3% | [5] 17.3% | [6] 25.1%

CC(=O)Nc1ccc(S(=O)(=O)/C(=C/c2ccc(-c3ccc(Br)cc3)o2)c2ccc([N+](=O)[O-])o2)cc1
inactive: [1] 30% | [2] -7.45% | [3] -12.2% | [4] 13.7% | [5] 1.1% | [6] -8.05%

NC(=O)CCN(CCC(N)=O)CCC(N)=O
inactive: [1] -9.25% | [2] 7.1% | [3] -3.3% | [4] -24.9% | [5] -4.15% | [6] -12.9%

C=C(C)COc1ccc(C2OCC(CC)C(CCC)O2)cc1 (centres undefined)
inactive: [1] -4.3% | [2] -10.6% | [3] -7.5% | [4] -45% | [5] 5% | [6] -9.25%

CCOCCC12CCCCC1C/C(=N/OC(C)=O)c1ccccc12 (centres undefined)
inactive: [1] 9.3% | [2] -5.95% | [3] -0.45% | [4] 1.2% | [5] 15.7% | [6] 35.8%

CC(=O)OC1COC(n2cnc3c(N)ncnc32)C(OC(C)=O)C1OC(C)=O (centres undefined)
inactive: [1] 5.3% | [2] -5.15% | [3] 2.3% | [4] -26.1% | [5] 1.2% | [6] -4.2%

CC(C)C(N)C(=O)Nc1nncs1 (centres undefined)
inactive: [1] 11.6% | [2] -2.15% | [3] -8% | [4] -10.1% | [5] -33.6% | [6] -28.6%

CC(=O)Oc1ccc2cc(Br)ccc2c1N(C(C)=O)C(C)=O
inactive: [1] 13.1% | [2] -7.35% | [3] 10.8% | [4] -66.5% | [5] 24.6% | [6] -1.85%

CCOC(=O)CC1(C)OCCO1
inactive: [1] 31.9% | [2] 11.4% | [3] 8.95% | [4] 21.8% | [5] 21.3% | [6] 28%

Cc1ccc(N=Nc2ccc(N(C)C)cc2)cc1
inactive: [1] 18.6% | [2] -8.05% | [3] -16.6% | [4] -51.6% | [5] -6.2% | [6] 14.7%

CCOC(=O)N(c1ccccc1)c1ccccc1
inactive: [1] -11.3% | [2] -18.8% | [3] 18.7% | [4] 5.65% | [5] 5% | [6] 15.2%

O=C(O)COc1cccc([N+](=O)[O-])c1
inactive: [1] 3% | [2] -10.3% | [3] -9.9% | [4] -62.5% | [5] -5% | [6] -17.4%

C=CC1C(C[C@@H]2c3cc(O)c(O)cc3CCN2C(C)=O)C(C(=O)OC)=CO[C@H]1OC1OC(CO)C(O)C(O)C1O (some centres undefined)
inactive: [1] -1.15% | [2] -38.4% | [3] -32.8% | [4] 14.8% | [5] -35% | [6] 19.4%

CCOC(NCc1ccc(OC)c(OC)c1)OCC
inactive: [1] 3.6% | [2] -11.8% | [3] 6.45% | [4] 3.55% | [5] 17.1% | [6] 11.3%

N=C(N)c1nc2ccccc2s1
inactive: [1] 6.2% | [2] -13.5% | [3] 17.4% | [4] 7.65% | [5] 24% | [6] 5.3%

O=C(O)C12C3CCC(C3)C1(C(=O)O)C1CCC2C1 (centres undefined)
inactive: [1] -13.3% | [2] -13.9% | [3] -14.4% | [4] 24.3% | [5] -0.65% | [6] -12.2%

O=C1OC(=O)C2(Cl)C3C=CC(C3)C12 (centres undefined)
inactive: [1] 9.3% | [2] -8.15% | [3] -15.6% | [4] -72.6% | [5] -16.3% | [6] 4.8%

O=CNc1ccccc1Cc1ccccc1
inactive: [1] 13.2% | [2] -24% | [3] 4.5% | [4] 7.85% | [5] 4.25% | [6] 1.65%
